Shown are actives, neighbours in structure and some others; about 9.8% of the full set was active somewhere.
JMJD2E inh = qHTS Assay for Inhibitors of Human Jumonji Domain Containing 2E (JMJD2E); actives 1.6% (n = 230,000); JMJD2E catalytic domain, FDH-coupled NADH fluorescence (FDH is formaldehyde dehydrogenase); Lysine-specific demethylase 4E (Homo sapiens), B2RXH2; Potency, µM (doses to about 57.1 µM), without a hit: top-dose activity change, negative = inhibition, hits mostly inhibitors; active = well fitted inhibition curve with a large enough effect, not every such curve was filed as active; inconclusive = small, poorly fitted or top-dose-only effect, or another doubt; inactive = no such curve, though single readings can be large or run the other way;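 also: potency is read from the fitted curve at half-maximal effect; 0% = wells with enzyme and -100% = buffer wells without enzyme; nearly all actives have a fitted effect of over 50% in size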
Target sequence (B2RXH2 1-337 limits assumed): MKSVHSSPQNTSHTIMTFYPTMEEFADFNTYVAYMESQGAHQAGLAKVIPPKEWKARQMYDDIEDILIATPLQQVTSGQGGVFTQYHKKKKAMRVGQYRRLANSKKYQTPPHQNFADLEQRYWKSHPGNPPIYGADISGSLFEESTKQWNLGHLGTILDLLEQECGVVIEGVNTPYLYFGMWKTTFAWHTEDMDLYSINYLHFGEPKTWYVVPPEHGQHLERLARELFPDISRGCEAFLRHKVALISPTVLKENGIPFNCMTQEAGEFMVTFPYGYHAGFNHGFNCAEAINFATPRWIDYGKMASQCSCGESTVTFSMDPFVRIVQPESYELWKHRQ
CBFb RUNX1 block = qHTS Assay for Compounds Blocking the Interaction Between CBF-beta and RUNX1 for the Treatment of Acute Myeloid Leukemia. Runt-related transcription factor 1 (Homo sapiens) + Core-binding factor subunit beta …. AlphaScreen CBFb-His/RUNX1-biotin binding, biochemical. Potency, µM (series often up to 59.8 µM), for the others: top-dose activity, negative = inhibition, usual class: inhibitors. 230,000 tested, under 10 active. AID 1477, 2009; also: % of control where 0% means no effect
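Bead-based AlphaScreen assay; binding partners His-tagged CBF-beta and biotinylated RUNX1 at 30 nM each. Compound exposure 15 min after a 20-min protein preincubation; bead step 90 min; all steps at room temperature.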
HPGD inh = qHTS Assay for Inhibitors of HPGD (15-Hydroxyprostaglandin Dehydrogenase); actives 4.3% (n = 150,000); purified HPGD, NADH fluorescence kinetic, PGE2 substrate; 15-hydroxyprostaglandin dehydrogenase [NAD(+)] (Homo sapiens), P15428; Potency, µM, for inactives: at the top dose activity change, negative = inhibition, actives largely listed as inhibitors; active = well fitted inhibition curve with a large enough effect, not every such curve was filed as active; inconclusive = small, poorly fitted or top-dose-only effect, or another doubt; inactive = no such curve, though single readings can be large or run the other way; also: potency is read from the fitted curve at half-maximal effect; % is scaled to controls: 0 for no effect and ±100 for the full control effect
Target sequence (P15428 whole entry, looked up): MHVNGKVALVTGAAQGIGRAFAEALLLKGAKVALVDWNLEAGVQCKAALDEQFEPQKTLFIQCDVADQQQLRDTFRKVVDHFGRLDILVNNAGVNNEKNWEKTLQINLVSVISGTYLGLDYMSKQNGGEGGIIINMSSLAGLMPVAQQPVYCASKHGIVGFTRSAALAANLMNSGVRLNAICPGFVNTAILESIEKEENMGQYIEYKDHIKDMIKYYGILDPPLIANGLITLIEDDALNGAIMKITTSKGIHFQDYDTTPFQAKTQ
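20 nM HPGD preincubated 15 min at room temperature with compound in 50 mM Tris-HCl pH 8, 0.01% Tween 20. Started with 1 mM NAD+ and 30 uM prostaglandin E2; NADH fluorescence (360/450 nm) read 5 times over 30-s intervals, last minus first.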
HttQ103 aggreg = qHTS Multiplex Assay to Identify Dual Action Probes in a Cell Model of Huntington: Aggregate Formation (GFP); actives 1.1% (n = 220,000); Potency, µM (top dose mostly 46.1 µM), inactives show at the top dose activity change, negative = inhibition, most hits filed as inhibitors; PC12 HttQ103-GFP aggregates, Acumen cytometry, 40 h; AID 1688, 2009; also: potency is read from the fitted curve at half-maximal effect; % is scaled to controls: 0 for no effect and ±100 for the full control effect; nearly all actives have a fitted effect of over 60% in size
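Compounds (qHTS titration) were added to PC12 cells expressing an ecdysone-driven HTT exon 1 Q103–GFP fusion after induction with 100 nM tebufenozide. Aggregate formation was measured as GFP objects in cell lysates.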
HTT ATP protect = qHTS Multiplex Assay to Identify Dual Action Probes in a Cell Model of Huntington: Cytoprotection (ATP); PC12 HTT-Q103 induced, cytoprotection, ATP luminescence, 40 h; Potency, µM (doses to about 56.4 µM), for the others: cytoprotection (ATP increase), hits mostly activators; actives 0.14% (n = 230,000); AID 1471, 2008; also: potency is read from the fitted curve at half-maximal effect; % of control where 0% means no effect; nearly all actives have a fitted effect of over 45% in size
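Readout: ATPlite luminescence (ATP level). Model: stable PC12, inducible Htt exon1 Q103-GFP. Inducer: tebufenozide, 100 nM final. Compounds: dose series. No G418 in medium.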
ALDH1A1 block = qHTS Assay for Inhibitors of Aldehyde Dehydrogenase 1 (ALDH1A1). Aldehyde dehydrogenase 1A1 (Homo sapiens), P00352. Purified ALDH1A1, NADH fluorescence, propionaldehyde substrate. Potency, µM (series often up to 75.3 µM), for the others: at the highest dose activity, negative = inhibition, hits mostly inhibitors. actives 7.3% (n = 220,000). AID 1030, 2008; active = well fitted inhibition curve with a large enough effect, not every such curve was filed as active; inconclusive = small, poorly fitted or top-dose-only effect, or another doubt; inactive = no such curve, though single readings can be large or run the other way;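 also: potency is read from the fitted curve at half-maximal effect; plate controls were no enzyme wells and a reference inhibitor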
* hit, by the source's call; ? = inconclusive; . = no result shown; [ ] = remark or other dose. Unless noted, calls follow the shape of the dose curve; as a rule, active = well fitted curve in the direction sought with a large enough effect; inconclusive = small, poorly fitted or top-dose-only effect, or another doubt; inactive = no such curve, though single readings can be large; an effect the other way counts as inactive or inconclusive.

SMILES	JMJD2E inh	CBFb RUNX1 block	HPGD inh	HttQ103 aggreg	HTT ATP protect	ALDH1A1 block
O=C(CCNC(=O)c1ccccc1)NCC1CCCCC1	-5%	10%	.	12%	-16%	1%
Cc1ccccc1NC(=S)NCc1ccc2c(c1)OCO2	4%	-3%	?	23%	25%	-8%
Cc1cccc(NNC(N)=S)c1C	-2%	-3%	.	-5%[9.22 µM]	7%[10 µM]	13µM*
CN(Cc1ccccc1)C(=O)c1ccco1	3%	4%	.	-12%[9.22 µM]	-21%[10 µM]	5%
CCCCCn1c(CN2CCN(C(=O)OCC)CC2)nc2c1c(=O)n(C)c(=O)n2C	.	.	.	.	-22%[0.074 µM]	.
CNC(=O)C(=O)NCC1OCCCN1S(=O)(=O)c1cccs1 (configuration not stated)	3%	4%	-2%	-7%	-21%[10 µM]	?
O=C(CS)Nc1ccc2ccccc2c1	2%	6%	.	16%[9.22 µM]	3%[10 µM]	.
Cc1ccc(-c2noc(CSc3nnc(Cc4ccccc4)n3-c3ccc(Cl)cc3)n2)cc1	-3%	-2%	-11%	16µM*	0%	-3%
C=CCn1c(SCC(=O)Nc2sc(C)c(C)c2C(=O)OCC)nnc1-c1sc(N)nc1C	3%	-15%	-7%	-5%	-1%	14µM*
O=C(NCC1CCCO1)c1ccccc1 (configuration not stated)	1%	-11%	20µM*	-8%	9%	4%
Cc1ccc(-c2noc(CCC(=O)NCC3CCCO3)n2)cc1 (configuration not stated)	-3%	8%	18µM*	-6%	4%	-5%
COc1cccc(OC)c1OCCNCC1CSc2ccccc2O1 (configuration not stated)	14%	-2%	7%	.	.	-5%
CN(C(=S)Nc1ccc(Oc2ccccc2)cc1)c1ccc(O)cc1	5%	21%	?	-3%	.	2.2µM*
COc1ccc(NCc2nnc(SCC(=O)Nc3cc(C(F)(F)F)ccc3Cl)o2)cc1	-20%	-5%	-14%	-24%	-28%	28µM*
Cc1cc(C)cc(NC(=O)c2cnn(-c3ccccc3)c2C2CCNCC2)c1	-1%	9%	.	5%	-49%	?
Brc1ccc(C2Nc3cccc4cccc(c34)N2)o1	3.2µM*	.	?	-14%	4%	4.5µM*
O=S(=O)(c1ccccc1F)N1CCN(C(=S)NCc2ccccc2)CC1	8%	5%	.	4%	.	16µM*
O=C(C1CCC(CNc2c(N3CCCCC3)c(=O)c2=O)CC1)N1CCCC1 (configuration not stated)	-3%	7%	.	-21%[9.22 µM]	-10%[10 µM]	.
Cc1ccc2c(=O)c3ccccc3n(CCCN)c2c1C	.	28%	?	.	-188%	-8%
COc1ccc(N2C(=O)C3CCCN3C2c2ccc(C)o2)cc1 (configuration not stated)	-1%	6%	.	19%	-25%	?
O=c1/c(=C\c2ccc(O)cc2)sc2n1C(c1ccccc1)C(c1ccccc1)=NN=2 (configuration not stated)	-5%	-12%	16µM*	-30%	-61%	8.9µM*
CC(NCc1cccs1)c1ccccc1 (configuration not stated)	-14%	1%	.	?	-87%[10 µM]	-9%
COc1cccc(Cn2c(OCC3CCCO3)nc3c2c(=O)n(C)c(=O)n3C)c1 (configuration not stated)	-1%	3%	-11%	-4%	4%[10 µM]	7.1µM*
C=C(C)CSc1cc(C)nc2c(-c3ccccc3)c(C)nn12	1%	27%	.	11%[9.22 µM]	0%[10 µM]	.
CCN(CC)c1ccc(NC2CC(=O)N(CCc3ccc(OC)cc3)C2=O)cc1 (configuration not stated)	13µM*	.	.	31%[9.22 µM]	23%[10 µM]	.
SMILES	JMJD2E inh	CBFb RUNX1 block	HPGD inh	HttQ103 aggreg	HTT ATP protect	ALDH1A1 block
Nc1ccc(Oc2ccc([N+](=O)[O-])cc2[N+](=O)[O-])cc1	-25%	3%	-16%	3%[1.84 µM]	14%	?
N#CCCSc1ncnc2c1oc1ccccc12	-7%	-1%	-27%	?	-1%[0.074 µM]	?
C/C=C/C(=O)OCC(=O)Nc1ccc(SC(F)F)cc1	1%	0%	.	-15%	?	-8%
COc1ccc(CNC(=O)c2c(-c3cc(Cl)c(OC)c(Cl)c3)noc2C)cc1	3%	4%	-7%	-18%	-30%	0.045µM*
COc1ccc(/C=N/Nc2nn3cnnc3c3ccccc23)cc1	3%	4%	.	-8%[9.22 µM]	-35%[10 µM]	.
COc1cccc(C(=O)Nc2ccccc2)c1	1%	-1%	-21%	18%	-25%	2%
N=C1/C(=C\c2ccc(-c3ccc(C(=O)O)cc3)o2)C(=O)N=C2SC=C(c3ccccc3)N12	?	3%	.	-9%[9.22 µM]	-5%[10 µM]	.
CC(C)c1ccccc1S(=O)(=O)c1cc(N)c2ncccc2c1[N+](=O)[O-]	-23%	-24%	-17%	.	7.9µM*	-7%
CCc1cccc(CC)c1NC(=S)NCCc1ccc(O)c(O)c1	-26%	-15%	.	-32%	?	22µM*
CC(=O)c1cccc(NC(=O)Nc2cccnc2)c1	0%	-9%	-5%	7.9µM*	10%[0.074 µM]	?
COc1cc([N+](=O)[O-])ccc1NC(=O)CN1CCN(C(=O)c2ccco2)CC1	1%	3%	.	-12%[9.22 µM]	-16%[10 µM]	4%
CCOCC(=O)N1CCCC(C(=O)OCC)C1 (configuration not stated)	2%	11%	-2%	-13%	9%[0.074 µM]	3.5µM*
CCOc1ccc(NC(=O)CSc2nc3[nH]ncc3c(=O)n2-c2ccccc2OC)cc1	-11%	-1%	-9%	?	.	8.9µM*
